The text below walks through data of ChEMBL document CHEMBL3988442, “University of Dundee, Small-Polar-MMV Screening Library” (2021).

SMILES strings stand for the structures. For some assays here: Measured potencies and affinities stand elsewhere.

Holding throughout (design): scale not given: direction of the effect not stated beside the values
Assay [1] addresses Protein translocase subunit SecA (Escherichia coli (strain K12)) (UniProt P10408). The assay can be described thus: Assay to Identify E. coli SecA ATPase Inhibitors. Type of assay: functional. Conditions: 30 µM.
Assay [2] has as its target T1, Ubiquitin-activating enzyme e1, putative (Leishmania donovani (strain BPK282A1)) (UniProt E9BSI1).
T1 sequence (whole entry): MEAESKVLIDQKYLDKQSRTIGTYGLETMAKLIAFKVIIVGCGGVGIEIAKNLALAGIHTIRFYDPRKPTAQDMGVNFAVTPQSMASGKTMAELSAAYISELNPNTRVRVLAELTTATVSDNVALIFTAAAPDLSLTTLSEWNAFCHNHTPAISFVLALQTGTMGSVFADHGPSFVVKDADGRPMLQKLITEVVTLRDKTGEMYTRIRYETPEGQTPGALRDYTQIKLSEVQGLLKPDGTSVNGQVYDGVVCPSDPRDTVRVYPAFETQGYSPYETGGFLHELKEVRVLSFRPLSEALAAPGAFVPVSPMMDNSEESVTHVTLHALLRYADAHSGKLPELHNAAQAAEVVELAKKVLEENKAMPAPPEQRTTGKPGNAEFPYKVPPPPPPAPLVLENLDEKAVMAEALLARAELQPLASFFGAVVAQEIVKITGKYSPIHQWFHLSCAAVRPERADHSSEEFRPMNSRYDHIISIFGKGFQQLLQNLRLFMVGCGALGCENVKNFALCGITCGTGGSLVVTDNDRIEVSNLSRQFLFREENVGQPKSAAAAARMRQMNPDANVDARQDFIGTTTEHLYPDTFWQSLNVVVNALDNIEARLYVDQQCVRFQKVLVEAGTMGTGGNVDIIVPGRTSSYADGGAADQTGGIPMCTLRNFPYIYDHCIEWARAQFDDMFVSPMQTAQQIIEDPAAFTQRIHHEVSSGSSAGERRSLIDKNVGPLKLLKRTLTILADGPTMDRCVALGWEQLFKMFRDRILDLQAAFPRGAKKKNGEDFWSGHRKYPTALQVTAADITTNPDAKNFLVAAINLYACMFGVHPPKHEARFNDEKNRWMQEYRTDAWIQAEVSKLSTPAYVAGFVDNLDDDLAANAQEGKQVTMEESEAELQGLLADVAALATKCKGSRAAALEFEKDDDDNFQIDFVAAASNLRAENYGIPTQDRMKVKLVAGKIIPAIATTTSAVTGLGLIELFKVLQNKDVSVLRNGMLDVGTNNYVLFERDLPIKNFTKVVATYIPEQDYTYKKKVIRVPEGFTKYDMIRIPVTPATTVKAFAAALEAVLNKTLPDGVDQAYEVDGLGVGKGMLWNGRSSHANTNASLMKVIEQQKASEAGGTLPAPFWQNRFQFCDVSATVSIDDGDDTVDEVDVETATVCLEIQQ
The assay can be described thus: Leishmania donovani Ubiquitin Activating Enzyme (LdE1). Conditions: 30 µM. Format: functional.

In assay [3] the target is T2, Aspartate--tRNA(Asp/Asn) ligase (Mycobacterium tuberculosis (strain ATCC 25618 / H37Rv)) (UniProt P9WFW3). Note: in the data most compounds retested in dose-response had high values.
T2 sequence (whole entry): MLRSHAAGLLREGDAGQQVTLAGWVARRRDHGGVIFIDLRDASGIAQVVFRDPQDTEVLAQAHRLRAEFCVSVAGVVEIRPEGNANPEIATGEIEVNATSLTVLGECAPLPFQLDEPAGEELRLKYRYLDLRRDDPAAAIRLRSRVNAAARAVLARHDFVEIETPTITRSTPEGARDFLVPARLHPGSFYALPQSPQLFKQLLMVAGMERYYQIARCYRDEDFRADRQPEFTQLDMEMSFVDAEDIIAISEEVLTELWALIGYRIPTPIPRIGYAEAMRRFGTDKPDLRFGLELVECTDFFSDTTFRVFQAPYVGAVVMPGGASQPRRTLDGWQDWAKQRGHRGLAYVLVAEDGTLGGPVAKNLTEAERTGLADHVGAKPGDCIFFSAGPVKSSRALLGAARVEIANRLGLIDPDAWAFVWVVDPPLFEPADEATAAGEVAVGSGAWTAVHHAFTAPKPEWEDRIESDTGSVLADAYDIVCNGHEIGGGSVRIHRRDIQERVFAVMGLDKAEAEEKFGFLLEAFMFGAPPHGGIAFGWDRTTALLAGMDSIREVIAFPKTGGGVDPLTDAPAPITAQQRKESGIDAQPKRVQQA
Put plainly: Assay for Asp RNA synthetase-1 from Mycobacterium tuberculosis. Type of assay: functional. The conditions noted are these: 30 µM.

In assay [4] the target is AMP-activated protein kinase, AMPK (Homo sapiens) (UniProt P54646+O43741+P54619+Q9UGJ0+Q9Y478+Q13131+Q9UGI9). The assay can be described thus: AMP-dependent Kinase enzyme assay. An in vitro enzyme assay that detects ADP turnover that is directly proportional to AMPK activity. This uses naive AMPK that is activated during the assay with MK-8722. Format: functional. The conditions noted are these: 30 µM.

Assay [5] has as its target Sialic acid-binding Ig-like lectin 9 (Homo sapiens) (UniProt Q9Y336). The assay can be described thus: Hs-Siglec9 ALPHAscreen SOP 20170721. The conditions noted are these: 10 µM.
Another assay concerns Trypanosoma cruzi. Put plainly: Trypanosoma cruzi phosphomannomutase and mannose-1-phosphate guanylyltransferase assay. The conditions noted are these: 10 µM. Type of assay: functional.
The target in assay [6] is T3, Arginase-2, mitochondrial (Homo sapiens) (UniProt P78540).
T3 sequence (whole entry): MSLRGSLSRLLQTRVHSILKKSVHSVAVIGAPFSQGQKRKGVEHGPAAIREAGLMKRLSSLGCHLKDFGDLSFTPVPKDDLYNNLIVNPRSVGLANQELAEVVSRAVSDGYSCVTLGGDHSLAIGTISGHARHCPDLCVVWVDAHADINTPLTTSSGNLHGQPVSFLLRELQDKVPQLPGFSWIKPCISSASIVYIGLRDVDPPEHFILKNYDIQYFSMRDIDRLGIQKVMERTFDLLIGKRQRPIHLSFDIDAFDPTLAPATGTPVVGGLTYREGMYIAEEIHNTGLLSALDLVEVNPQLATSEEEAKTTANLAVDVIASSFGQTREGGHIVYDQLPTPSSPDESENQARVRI
Put plainly: in vitro enzyme assay to detect the production of urea directly proportional to the activity of Arginase II. Note: in the data most compounds retested in dose-response had high values. Type of assay: functional. Conditions: 33.3 µM.

Assay [7] addresses T4, Proteasome subunit beta (Trypanosoma cruzi) (UniProt O96673).
T4 sequence (whole entry): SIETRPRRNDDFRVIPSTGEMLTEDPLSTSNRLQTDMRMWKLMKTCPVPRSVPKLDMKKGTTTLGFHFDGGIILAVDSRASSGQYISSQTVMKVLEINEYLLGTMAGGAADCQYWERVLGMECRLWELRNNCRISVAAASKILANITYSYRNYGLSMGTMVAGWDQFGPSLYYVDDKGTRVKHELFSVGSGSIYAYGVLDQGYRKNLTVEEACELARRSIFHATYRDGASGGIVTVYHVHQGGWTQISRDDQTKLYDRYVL
Put plainly: Trypanosoma cruzi proteasome chymotrypsin-like activity (TcProtChymo) assay. Note: in the data most compounds retested in dose-response had high values. Type of assay: functional. The conditions noted are these: 9.37 µM.

The species named for a further assay is Homo sapiens. The assay can be described thus: To identify inhibition of the IFN signalling (Jak-Stat) pathway via expression of an eGFP reporter gene under the control of an IFN-stimulated response element (ISRE) containing MxA promoter. Format: functional. Conditions: 30 µM. A general note: A reporter such as luciferase makes a cellular process visible.

For assay [8], the target named is Shiga toxin 2 (Escherichia coli O157:H7) (UniProt P09385+P09386). The assay can be described thus: E. coli 0.157:H7 Shiga Toxin SOP - stx2 screening assay. The conditions noted are these: 30 µM. Type of assay: functional.
Assay [9] has as its target T5, Tyrosyl-tRNA synthetase, putative (Trypanosoma cruzi (strain CL Brener)) (UniProt Q4DSP6).
T5 sequence (whole entry): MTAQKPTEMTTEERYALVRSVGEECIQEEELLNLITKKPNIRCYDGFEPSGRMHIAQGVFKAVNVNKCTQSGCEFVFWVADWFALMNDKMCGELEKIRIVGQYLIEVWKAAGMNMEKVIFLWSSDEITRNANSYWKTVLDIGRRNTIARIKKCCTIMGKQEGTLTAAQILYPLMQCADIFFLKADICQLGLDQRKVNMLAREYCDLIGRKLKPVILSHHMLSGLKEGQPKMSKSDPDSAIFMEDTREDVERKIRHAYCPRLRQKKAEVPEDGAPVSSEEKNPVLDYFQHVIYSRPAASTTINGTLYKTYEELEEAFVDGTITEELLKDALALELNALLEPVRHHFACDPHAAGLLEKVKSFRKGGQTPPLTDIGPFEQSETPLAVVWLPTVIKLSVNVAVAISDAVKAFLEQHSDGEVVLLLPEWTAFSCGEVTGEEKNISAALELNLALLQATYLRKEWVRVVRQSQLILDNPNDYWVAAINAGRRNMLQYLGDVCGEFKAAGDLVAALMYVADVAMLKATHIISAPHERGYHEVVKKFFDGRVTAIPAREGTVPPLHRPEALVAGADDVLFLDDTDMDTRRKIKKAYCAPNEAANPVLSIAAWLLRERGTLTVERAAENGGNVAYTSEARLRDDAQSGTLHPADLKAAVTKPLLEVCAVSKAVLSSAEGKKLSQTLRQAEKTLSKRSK
Put plainly: Trypanosoma cruzi tyrosyl tRNA synthetase (TcYRS) _High Tyrosine SOP. Note: in the data most compounds retested in dose-response had high values. Format: functional. The conditions noted are these: 30 µM.

Assay [10] has as its target T5, Tyrosyl-tRNA synthetase, putative (Trypanosoma cruzi (strain CL Brener)). The assay can be described thus: Trypanosoma cruzi tyrosyl tRNA synthetase (TcYRS) SOP. Type of assay: functional. Conditions: 30 µM.
Assay [11] addresses Chromo domain-containing protein 1 (Saccharomyces cerevisiae (strain ATCC 204508 / S288c) (Baker's yeast)) (UniProt P32657). The assay can be described thus: ScCHD-1 Enzyme Inhibition Assay. Note: in the data most compounds retested in dose-response had high values. Type of assay: functional. Conditions: 30 µM.

Sequence of Sialic acid-binding Ig-like lectin 9 (Homo sapiens) (Q9Y336 whole entry): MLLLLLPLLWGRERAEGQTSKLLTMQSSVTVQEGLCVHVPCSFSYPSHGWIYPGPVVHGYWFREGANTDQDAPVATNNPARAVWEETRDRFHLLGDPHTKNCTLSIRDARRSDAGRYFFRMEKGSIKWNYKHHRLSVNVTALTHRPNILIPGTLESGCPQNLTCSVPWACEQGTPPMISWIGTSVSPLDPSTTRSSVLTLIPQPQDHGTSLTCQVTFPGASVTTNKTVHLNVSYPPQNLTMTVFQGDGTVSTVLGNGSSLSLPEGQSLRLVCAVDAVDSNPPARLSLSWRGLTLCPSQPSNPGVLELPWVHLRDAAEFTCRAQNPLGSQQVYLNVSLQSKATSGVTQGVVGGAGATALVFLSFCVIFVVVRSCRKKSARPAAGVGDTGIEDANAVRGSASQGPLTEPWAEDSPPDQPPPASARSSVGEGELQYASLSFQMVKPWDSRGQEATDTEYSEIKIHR
Sequence of Chromo domain-containing protein 1 (Saccharomyces cerevisiae (strain ATCC 204508 / S288c) (Baker's yeast)) (P32657 whole entry, the tested form may be a part): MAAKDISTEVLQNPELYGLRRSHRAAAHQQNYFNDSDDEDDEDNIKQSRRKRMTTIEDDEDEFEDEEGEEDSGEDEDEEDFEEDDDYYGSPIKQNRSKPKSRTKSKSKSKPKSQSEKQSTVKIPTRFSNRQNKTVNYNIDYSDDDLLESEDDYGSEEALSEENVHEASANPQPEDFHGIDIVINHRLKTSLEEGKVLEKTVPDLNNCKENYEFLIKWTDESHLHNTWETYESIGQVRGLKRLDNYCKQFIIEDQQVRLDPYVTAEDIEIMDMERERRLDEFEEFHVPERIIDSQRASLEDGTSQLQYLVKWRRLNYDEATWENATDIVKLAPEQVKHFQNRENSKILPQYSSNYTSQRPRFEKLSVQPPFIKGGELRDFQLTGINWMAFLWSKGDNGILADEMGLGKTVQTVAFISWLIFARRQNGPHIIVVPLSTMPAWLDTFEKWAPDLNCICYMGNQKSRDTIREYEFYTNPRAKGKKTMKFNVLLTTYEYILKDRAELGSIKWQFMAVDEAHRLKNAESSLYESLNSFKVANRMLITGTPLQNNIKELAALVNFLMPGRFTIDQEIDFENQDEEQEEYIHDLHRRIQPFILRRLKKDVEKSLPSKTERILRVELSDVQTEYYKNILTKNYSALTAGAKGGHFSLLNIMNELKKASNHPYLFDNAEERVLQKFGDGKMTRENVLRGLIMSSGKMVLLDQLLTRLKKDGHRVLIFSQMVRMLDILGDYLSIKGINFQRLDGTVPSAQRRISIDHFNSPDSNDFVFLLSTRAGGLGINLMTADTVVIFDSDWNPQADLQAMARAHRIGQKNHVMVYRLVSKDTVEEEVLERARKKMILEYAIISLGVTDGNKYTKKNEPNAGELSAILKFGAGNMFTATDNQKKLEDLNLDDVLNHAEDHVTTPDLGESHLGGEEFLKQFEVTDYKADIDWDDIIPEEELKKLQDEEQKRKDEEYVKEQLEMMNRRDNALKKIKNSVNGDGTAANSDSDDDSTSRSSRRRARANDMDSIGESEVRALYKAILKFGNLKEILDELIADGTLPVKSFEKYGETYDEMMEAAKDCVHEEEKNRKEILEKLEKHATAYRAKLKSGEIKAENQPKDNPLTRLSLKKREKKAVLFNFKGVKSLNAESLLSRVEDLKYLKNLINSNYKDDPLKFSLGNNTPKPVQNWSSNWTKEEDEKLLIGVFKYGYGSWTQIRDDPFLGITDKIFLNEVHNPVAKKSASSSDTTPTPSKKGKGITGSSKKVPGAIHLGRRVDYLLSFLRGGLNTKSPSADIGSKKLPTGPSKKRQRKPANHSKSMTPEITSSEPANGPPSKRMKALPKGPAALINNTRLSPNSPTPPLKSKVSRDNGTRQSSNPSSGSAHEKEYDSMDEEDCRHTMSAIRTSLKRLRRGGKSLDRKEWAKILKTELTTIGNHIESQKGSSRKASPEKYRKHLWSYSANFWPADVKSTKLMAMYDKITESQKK
Sequence of Protein translocase subunit SecA (Escherichia coli (strain K12)) (P10408 whole entry): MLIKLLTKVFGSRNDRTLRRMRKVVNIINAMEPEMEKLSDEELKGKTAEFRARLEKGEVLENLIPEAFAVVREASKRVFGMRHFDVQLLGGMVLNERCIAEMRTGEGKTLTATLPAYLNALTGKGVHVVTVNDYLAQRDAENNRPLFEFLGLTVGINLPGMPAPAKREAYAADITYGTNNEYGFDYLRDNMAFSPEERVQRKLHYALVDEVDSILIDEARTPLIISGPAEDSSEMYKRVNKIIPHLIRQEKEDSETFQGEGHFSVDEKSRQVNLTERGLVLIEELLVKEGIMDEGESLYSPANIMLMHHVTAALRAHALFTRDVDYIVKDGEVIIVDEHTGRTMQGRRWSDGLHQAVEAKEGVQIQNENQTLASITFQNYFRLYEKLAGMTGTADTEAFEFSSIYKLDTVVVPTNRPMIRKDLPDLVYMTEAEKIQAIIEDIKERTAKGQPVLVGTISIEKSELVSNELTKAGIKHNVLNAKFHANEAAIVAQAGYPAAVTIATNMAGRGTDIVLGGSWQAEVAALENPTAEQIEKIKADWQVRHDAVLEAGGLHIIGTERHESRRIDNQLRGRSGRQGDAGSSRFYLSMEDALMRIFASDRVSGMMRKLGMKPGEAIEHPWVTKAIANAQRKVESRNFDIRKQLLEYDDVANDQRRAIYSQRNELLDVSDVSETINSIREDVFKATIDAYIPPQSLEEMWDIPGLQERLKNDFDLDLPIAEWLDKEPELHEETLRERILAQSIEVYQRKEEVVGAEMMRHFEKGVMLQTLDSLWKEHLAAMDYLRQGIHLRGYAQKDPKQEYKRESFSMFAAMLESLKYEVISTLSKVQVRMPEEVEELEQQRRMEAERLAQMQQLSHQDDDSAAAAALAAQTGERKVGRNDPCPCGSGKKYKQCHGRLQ

With `Cc1cc(CN2C[C@@H]3COC[C@]3(CNC(=O)c3ccno3)C2)no1`, the Percent Effect was -5.72% in assay [1]; 2.7% in assay [2]; 6.65% in [3]; 2.65% in assay [4]; 4.53% in assay [5]; 0.293% with Trypanosoma cruzi. Further, the Percent Effect in [6] is 8.6%; in assay [7] it was 13.1%; in the assay filed under Homo sapiens, -16.8%; in assay [8], -2.33%; in [9] it was 3.24%; in [10], 5.13%. The Percent Effect in assay [11] amounted to 1.22%.

For the molecule `CCn1ccnc1CN1CCCN(C(=O)Cc2ccc(C)nc2)CC1`, the Percent Effect in assay [1] is -2.41%; in assay [2] it was 5.2%; in assay [3] it was 1.82%; in [4], 5.72%; in [5], 3.18%; with Trypanosoma cruzi it was 2.45%. The Percent Effect is 3.16% in assay [6]; 10.4% in assay [7]; -0.845% in the assay listed under Homo sapiens; 6.49% in assay [8]; -0.952% in assay [9]; 0% in assay [10]. Besides, the Percent Effect in assay [11] was -16.3%.

Consider `COCc1cncc2c1CCN(Cc1ccccn1)C2`, for which the Percent Effect is -5.11% in [1]; 5.41% in assay [2]; 3.14% in [3]; -2.9% in assay [4]; -3.72% in assay [5]; -0.391% in the assay with Trypanosoma cruzi. Also, the Percent Effect in [6] is 4.58%; in assay [7], 14.4%; in the assay filed under Homo sapiens it was 2.95%; in assay [8] it was -55.7%; in assay [9], 14.8%; in assay [10] it was 23.2%. Further, the Percent Effect in [11] is 1.79%.

Take `O=C(Nc1cccnc1)[C@H]1COC[C@H]2CN(C3CCCC3)C[C@H]21`: the Percent Effect in assay [1] was -5.23%; in assay [2] it was 8.11%; in [3], 5.33%; in assay [4] it was 1.79%; in assay [5], 1.44%; with Trypanosoma cruzi it was 2.15%. Also, the Percent Effect in assay [6] was 3.33%; in assay [7] it was 10.2%; in the assay listed under Homo sapiens, -5.51%; in assay [8], -10.3%; in assay [9], 4.95%; in assay [10] it was 11%. In assay [11], the Percent Effect is -4.54%.

As to `CNC(=O)CN1CCOCC2(CCCN(Cc3cccnc3)C2)C1` (stereo not given), the Percent Effect in assay [1] was -1.67%; in assay [2], -2.7%; in assay [3], 2.13%; in assay [4] it was 2.03%; in assay [5], -2.12%; with Trypanosoma cruzi, -4.1%. Besides, the Percent Effect in [6] is -0.833%; in [7], 0.93%; in the assay filed under Homo sapiens it was -2.53%; in [8] it was -22.5%; in assay [9] it was 6.93%; in assay [10], 1.22%. The Percent Effect in assay [11] was found to be 3.52%.
